Measurements published in PubChem BioAssay (NCATS).
Records with an inconclusive call do not appear. Entries that show only a call come without a potency. The source made the active and inactive calls. Unless noted, calls follow the shape of the full dose curve.

Columns and labels:
[1] = qHTS for Inhibitors of the Functional Ribonucleoprotein Complex (vRNP) of Lassa (LASV) Arenavirus: LASV Primary Screen - GLuc reporter signal (AID 1347082; calls by dose curve; tested in HEK293 reporter line; also: nearly all actives have a fitted effect of over 60% in size)
[2] = qHTS for Inhibitors of the Functional Ribonucleoprotein Complex (vRNP) of Lassa (LASV) Arenavirus: Viability assay - alamar blue signal for LASV Primary Screen (AID 1347083; calls by dose curve; tested in HEK293 reporter line; also: nearly all actives have a fitted effect of over 80% in size)
[3] = qHTS for Inhibitors of the Functional Ribonucleoprotein Complex (vRNP) of Lymphocytic Choriomeningitis Arenaviruses (LCMV): Viability assay - alamar blue signal for LCMV Primary Screen (AID 1347085; calls by dose curve; tested in HEK293 reporter line; also: nearly all actives have a fitted effect of over 80% in size)
[4] = molecular target: Nucleoprotein (Lymphocytic choriomeningitis virus (strain Armstrong)) (UniProt P09992); experiment: qHTS for Inhibitors of the Functional Ribonucleoprotein Complex (vRNP) of Lymphocytic Choriomeningitis Arenaviruses (LCMV): LCMV Primary Screen - GLuc reporter signal (AID 1347086); also: nearly all actives have a fitted effect of over 70% in size
[5] = Confirmatory qHTS for small molecule stabilizers of the endoplasmic reticulum resident proteome: Secreted ER Calcium Modulated Protein (SERCaMP) assay (AID 1508628; active = well fitted curve in the direction sought with a large enough effect; an effect the other way counts as inactive or inconclusive; also: potency is read from the fitted curve at half-maximal effect; nearly all actives have a fitted effect of over 40% in size)
How it was run: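 Reporter secretion upon ER calcium depletion (100 nM thapsigargin, 4 h, 37C) is measured as medium luminescence with coelenterazine, after 16 h compound pretreatment of SH-SY5Y-GLuc-SERCaMP cells; primary at three concentrations up to 38.3 uM, follow-up at 11 (up to 76.6 uM).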

[6] = Cell Viability qHTS for small molecule stabilizers of the endoplasmic reticulum resident proteome (AID 1508629; active = well fitted curve in the direction sought with a large enough effect; an effect the other way counts as inactive or inconclusive;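 also: human SH-SY5Y neuroblastoma cells carrying the GLuc-SERCaMP reporter; compound exposure about 46 h in total before the viability read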); conditions: cell viability counter-screen, 100 nM thapsigargin for final 4 h
[7] = Inducers of the Endoplasmic Reticulum Stress Response (ERSR) in human glioma: Validation (AID 504836; active = well fitted curve in the direction sought with a large enough effect; an effect the other way counts as inactive or inconclusive)
How it was run: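 ERSR induction read as luciferase luminescence (Bright-Glo, 10 min at room temperature) in stably transfected human U87-MG glioma cells exposed to compounds for 16 h, using GRP78 as sensor.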

[8] = Primary qHTS for Huh7 cytotoxicity: counterscreen for inhibitors of MERS-S pseudotyped particle cell entry (AID 1479147); conditions: outcome: dose series up to 57.1 µM unless noted
[9] = Primary qHTS for inhibitors of MERS-S pseudo-typed particle cell entry (AID 1479149); also: nearly all actives have a fitted effect of over 60% in size
[10] = Primary qHTS for Vero E6 cytotoxicity: counterscreen for inhibitors of SARS-S pseudo-typed particle cell entry (AID 1479150); conditions: outcome: dose series up to 57.1 µM unless noted
[11] = Cytotoxicity counterscreen for inhibitors of SARS-CoV-2 cell entry (AID 1645845); also: nearly all actives have a fitted effect of over 50% in size
How it was run: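 ATP-content luminescence (ATPLite 1step, 15 min RT) read after 48 h compound exposure of Expi293F cells stably expressing human ACE2; normalized to cells-only wells and media-only wells.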

[12] = Primary qHTS to identify inhibitors of SARS-CoV-2 cell entry (AID 1645846); conditions: activity change, negative = inhibition: at 57.1 µM (top of the series) unless noted; also: nearly all actives have a fitted effect of over 45% in size
How it was run: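 Luminescence readout (Bright-Glo luciferase) 48 h after pseudoparticle addition. HEK293-ACE2 cells, 1500/well; compound pre-incubation 1 h; Normalized to spike PP and bald PP.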

Chain of Nucleoprotein (Lymphocytic choriomeningitis virus (strain Armstrong)) (P09992 whole entry, looked up): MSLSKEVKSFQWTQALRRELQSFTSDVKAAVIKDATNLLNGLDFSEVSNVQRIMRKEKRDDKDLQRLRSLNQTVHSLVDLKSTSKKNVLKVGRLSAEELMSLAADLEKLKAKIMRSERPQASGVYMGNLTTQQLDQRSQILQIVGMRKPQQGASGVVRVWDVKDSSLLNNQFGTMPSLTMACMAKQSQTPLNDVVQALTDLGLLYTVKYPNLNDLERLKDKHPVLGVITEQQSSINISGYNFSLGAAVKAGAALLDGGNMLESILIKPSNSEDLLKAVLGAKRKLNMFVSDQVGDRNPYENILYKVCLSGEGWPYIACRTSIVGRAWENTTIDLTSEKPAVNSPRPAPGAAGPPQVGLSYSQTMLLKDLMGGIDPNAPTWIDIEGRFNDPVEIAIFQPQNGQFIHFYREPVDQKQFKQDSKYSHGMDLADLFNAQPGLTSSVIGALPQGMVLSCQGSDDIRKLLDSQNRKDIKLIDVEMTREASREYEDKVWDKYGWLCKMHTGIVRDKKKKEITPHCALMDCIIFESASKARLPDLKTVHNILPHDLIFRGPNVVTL

SMILES	Potency [1]	Potency [2]	Potency [3]	Potency [4]	Potency [5]	max response [6]	outcome [7]	outcome [8]	Potency [9]	outcome [10]	Potency [11]	activity change, negative = inhibition [12] [%]
CC(C)(O)C1OC2CCC3(C)C(O)(CCC4Cc5c([nH]c6ccccc56)C43C)C2=CC1=O (stereo unspecified)	inactive	inactive	inactive	inactive	28.2 µM (active)	28.4% (inactive)	–	–	–	–	–	–
CC(=O)O[C@H]1Cc2ccccc2N(C(N)=O)c2ccccc21	inactive	inactive	inactive	inactive	–	–	inactive	inactive	inactive	inactive	inactive	-29.9
